Here are results for 25 targets from the supplement of paper PMC6411743.

Compound in this assay: Nc1ncnc2c1ncn2[C@@H]1O[C@H](COP(=O)(O)OP(=O)(O)OP(=O)(O)O)[C@@H](O)[C@H]1O [adenosine triphosphate]
Briefly: NP40-soluble protein abundance relative to vehicle (solubility fold change) (ratio); higher = more soluble protein in presence of ATP. The gist of the method: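 Crude Jurkat lysate, prepared by Dounce homogenisation, was exposed to eight concentrations from 0.1 to 10 mM for 10 min at room temperature and then 3 min at 37 °C. Solubilisation used 0.8% NP40 with benzonase for 60 min at 4 °C, followed by ultracentrifugation and TMT labelling of the supernatant for LC-MS/MS. After vsn normalisation of intensities, each value is the fold change against the detergent-processed vehicle within each replicate, across three independent experiments.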

± gives the standard deviation of the averaged measurements. Targets with the largest changes are over-represented here; the source holds about 6,500 in all.

UniProt O75081, sequence (O75081 whole entry): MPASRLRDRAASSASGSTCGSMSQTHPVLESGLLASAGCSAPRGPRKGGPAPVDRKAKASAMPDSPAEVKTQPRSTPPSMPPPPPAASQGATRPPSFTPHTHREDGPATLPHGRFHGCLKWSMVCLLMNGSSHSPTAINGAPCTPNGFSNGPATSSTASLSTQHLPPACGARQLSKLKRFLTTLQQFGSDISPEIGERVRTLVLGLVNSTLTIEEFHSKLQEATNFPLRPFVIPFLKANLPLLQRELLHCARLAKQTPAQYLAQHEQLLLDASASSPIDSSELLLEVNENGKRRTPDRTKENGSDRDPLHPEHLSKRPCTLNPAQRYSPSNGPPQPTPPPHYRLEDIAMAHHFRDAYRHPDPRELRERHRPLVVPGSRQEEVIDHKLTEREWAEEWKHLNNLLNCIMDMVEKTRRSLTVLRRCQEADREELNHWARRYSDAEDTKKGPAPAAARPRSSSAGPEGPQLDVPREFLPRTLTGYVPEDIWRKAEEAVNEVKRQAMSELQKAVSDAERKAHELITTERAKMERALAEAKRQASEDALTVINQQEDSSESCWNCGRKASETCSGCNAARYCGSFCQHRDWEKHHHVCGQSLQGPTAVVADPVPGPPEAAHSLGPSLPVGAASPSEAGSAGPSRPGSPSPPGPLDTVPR
UniProt O00567, sequence (O00567 whole entry): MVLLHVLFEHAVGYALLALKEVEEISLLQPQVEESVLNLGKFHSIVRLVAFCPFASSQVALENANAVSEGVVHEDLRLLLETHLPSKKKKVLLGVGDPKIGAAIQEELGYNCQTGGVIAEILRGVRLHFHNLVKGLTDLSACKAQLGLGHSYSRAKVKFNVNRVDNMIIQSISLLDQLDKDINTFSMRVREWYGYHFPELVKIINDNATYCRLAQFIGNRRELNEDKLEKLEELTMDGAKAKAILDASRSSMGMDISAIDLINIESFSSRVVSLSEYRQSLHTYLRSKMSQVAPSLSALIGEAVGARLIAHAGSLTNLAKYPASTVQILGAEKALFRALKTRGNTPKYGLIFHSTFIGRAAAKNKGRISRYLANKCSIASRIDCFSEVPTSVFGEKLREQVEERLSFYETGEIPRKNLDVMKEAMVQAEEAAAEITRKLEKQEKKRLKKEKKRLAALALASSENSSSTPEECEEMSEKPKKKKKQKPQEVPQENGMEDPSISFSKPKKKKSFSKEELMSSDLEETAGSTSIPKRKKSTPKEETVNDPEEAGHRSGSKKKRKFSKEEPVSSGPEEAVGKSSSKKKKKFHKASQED
UniProt P55786, sequence (P55786 whole entry, one chain of several): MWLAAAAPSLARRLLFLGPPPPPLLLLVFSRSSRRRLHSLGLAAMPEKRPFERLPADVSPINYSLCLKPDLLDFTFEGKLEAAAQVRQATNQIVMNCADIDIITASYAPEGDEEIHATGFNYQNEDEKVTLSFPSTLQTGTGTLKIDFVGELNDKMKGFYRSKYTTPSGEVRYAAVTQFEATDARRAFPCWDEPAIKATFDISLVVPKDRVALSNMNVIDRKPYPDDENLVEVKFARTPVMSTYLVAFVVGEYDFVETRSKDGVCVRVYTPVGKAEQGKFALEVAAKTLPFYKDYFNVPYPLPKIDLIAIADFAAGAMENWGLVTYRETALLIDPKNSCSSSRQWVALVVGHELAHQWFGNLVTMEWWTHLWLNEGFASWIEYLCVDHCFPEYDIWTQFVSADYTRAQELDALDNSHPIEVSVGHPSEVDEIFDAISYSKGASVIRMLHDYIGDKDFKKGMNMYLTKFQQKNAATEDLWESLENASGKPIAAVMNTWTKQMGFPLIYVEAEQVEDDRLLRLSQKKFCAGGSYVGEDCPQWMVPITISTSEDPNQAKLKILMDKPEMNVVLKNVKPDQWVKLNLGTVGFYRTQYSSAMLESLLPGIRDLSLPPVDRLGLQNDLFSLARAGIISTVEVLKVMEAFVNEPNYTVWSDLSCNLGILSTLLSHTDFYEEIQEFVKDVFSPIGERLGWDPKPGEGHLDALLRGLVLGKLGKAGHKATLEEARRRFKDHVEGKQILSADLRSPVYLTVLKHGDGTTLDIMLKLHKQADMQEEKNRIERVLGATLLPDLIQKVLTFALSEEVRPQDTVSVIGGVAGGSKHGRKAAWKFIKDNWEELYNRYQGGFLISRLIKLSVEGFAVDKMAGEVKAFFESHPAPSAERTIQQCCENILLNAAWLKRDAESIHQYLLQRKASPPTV
UniProt P49821, sequence (P49821 whole entry, one chain of several): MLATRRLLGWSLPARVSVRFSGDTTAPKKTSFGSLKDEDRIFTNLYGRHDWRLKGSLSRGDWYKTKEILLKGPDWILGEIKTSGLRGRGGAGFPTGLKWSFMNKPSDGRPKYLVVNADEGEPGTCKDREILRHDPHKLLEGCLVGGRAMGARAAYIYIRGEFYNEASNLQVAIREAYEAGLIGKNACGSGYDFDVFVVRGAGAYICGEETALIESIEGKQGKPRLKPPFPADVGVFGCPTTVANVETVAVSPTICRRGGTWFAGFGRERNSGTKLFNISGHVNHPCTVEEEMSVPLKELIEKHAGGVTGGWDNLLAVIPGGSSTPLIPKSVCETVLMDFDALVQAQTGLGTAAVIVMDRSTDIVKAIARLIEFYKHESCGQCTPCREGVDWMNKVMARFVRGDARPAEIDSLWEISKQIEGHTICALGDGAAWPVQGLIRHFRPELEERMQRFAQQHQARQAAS
UniProt Q9NWH9, sequence (Q9NWH9 whole entry, one chain of several): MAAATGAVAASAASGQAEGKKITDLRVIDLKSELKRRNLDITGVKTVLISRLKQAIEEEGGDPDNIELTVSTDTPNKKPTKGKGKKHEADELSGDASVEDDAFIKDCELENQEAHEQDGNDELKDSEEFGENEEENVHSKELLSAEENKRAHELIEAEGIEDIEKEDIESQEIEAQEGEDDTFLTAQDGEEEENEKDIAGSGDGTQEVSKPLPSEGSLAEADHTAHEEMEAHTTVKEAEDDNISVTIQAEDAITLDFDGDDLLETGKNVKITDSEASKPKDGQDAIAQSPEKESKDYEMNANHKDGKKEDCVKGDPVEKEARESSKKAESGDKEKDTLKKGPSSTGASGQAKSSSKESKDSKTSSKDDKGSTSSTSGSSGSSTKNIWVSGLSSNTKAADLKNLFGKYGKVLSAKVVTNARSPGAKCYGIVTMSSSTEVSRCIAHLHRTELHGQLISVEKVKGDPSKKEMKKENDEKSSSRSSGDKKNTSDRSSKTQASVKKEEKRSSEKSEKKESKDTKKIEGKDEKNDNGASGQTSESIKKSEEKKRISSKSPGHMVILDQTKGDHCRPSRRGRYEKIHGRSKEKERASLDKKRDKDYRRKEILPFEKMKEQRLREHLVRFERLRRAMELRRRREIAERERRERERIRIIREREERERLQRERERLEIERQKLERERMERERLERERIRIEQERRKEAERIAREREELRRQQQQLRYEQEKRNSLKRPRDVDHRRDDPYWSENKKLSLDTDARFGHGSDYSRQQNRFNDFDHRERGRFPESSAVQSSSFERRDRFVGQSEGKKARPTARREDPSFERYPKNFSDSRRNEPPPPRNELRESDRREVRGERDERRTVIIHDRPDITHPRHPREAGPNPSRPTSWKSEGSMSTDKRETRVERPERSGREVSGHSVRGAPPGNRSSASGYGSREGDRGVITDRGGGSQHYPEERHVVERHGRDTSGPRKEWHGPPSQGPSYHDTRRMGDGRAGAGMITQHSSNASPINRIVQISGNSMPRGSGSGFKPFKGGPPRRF
UniProt O15269, sequence (O15269 whole entry): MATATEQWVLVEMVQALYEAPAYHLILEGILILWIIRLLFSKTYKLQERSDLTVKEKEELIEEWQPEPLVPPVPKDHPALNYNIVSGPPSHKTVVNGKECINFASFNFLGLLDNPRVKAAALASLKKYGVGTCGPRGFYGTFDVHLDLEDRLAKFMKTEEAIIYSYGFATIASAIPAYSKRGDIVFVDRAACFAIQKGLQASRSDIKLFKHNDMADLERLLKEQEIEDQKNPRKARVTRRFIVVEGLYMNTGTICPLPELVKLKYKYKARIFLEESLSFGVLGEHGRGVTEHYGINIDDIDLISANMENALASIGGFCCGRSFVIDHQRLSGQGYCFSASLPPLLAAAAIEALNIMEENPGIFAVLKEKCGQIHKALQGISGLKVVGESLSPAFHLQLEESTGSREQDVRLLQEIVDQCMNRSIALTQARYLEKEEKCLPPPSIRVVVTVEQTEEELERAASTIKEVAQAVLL
UniProt Q92664, sequence (Q92664 whole entry, one chain of several): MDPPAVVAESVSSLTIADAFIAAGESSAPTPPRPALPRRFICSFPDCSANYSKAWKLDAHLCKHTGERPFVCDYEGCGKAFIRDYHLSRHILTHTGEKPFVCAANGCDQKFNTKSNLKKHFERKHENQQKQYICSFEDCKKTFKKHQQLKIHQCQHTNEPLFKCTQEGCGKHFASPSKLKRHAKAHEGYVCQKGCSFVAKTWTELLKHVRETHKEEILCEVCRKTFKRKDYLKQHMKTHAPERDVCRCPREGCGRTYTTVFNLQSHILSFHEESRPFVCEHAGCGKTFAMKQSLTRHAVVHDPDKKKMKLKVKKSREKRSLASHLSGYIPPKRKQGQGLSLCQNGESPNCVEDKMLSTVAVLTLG
UniProt O95232, sequence (O95232 whole entry, one chain of several): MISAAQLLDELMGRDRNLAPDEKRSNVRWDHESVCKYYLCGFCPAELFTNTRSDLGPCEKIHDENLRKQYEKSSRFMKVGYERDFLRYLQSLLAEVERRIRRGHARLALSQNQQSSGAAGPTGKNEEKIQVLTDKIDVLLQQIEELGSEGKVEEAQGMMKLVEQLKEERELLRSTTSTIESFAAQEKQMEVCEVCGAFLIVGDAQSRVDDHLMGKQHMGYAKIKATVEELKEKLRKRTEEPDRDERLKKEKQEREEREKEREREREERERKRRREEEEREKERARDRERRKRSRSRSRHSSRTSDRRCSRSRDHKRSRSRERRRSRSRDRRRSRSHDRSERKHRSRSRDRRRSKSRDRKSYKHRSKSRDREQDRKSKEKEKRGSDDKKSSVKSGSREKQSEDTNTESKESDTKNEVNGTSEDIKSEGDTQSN

Regarding A0A0C4DGB9|Q9H2U2 (UniProt Q9H2U2), the NP40-soluble protein abundance by setting is: (concentration: 1mM) 0.971 ± 0.022; (concentration: 2mM) 0.97 ± 0.029; (concentration: 4mM) 0.953 ± 0.03; (concentration: 6mM) 0.93 ± 0.051; (concentration: 8mM) 0.952 ± 0.038; (concentration: 10mM) 0.919 ± 0.037.

Regarding J3KPP4|O95232 (UniProt O95232), the NP40-soluble protein abundance was 2.04 ± 0.11 (concentration: 1mM); 2.06 ± 0.14 (concentration: 2mM); 2.12 ± 0.1 (concentration: 4mM); 2.32 ± 0.14 (concentration: 6mM); 2.27 ± 0.13 (concentration: 8mM); 2.32 ± 0.18 (concentration: 10mM).

In the case of K7ENL9|Q96DM3 (UniProt Q96DM3), the NP40-soluble protein abundance (concentration: 1mM) is 1.04 ± 0.097; the NP40-soluble protein abundance (concentration: 2mM) turned out to be 0.984 ± 0.027; the NP40-soluble protein abundance (concentration: 4mM) stood at 1.02 ± 0.029; the NP40-soluble protein abundance (concentration: 6mM) was 1.02 ± 0.058; the NP40-soluble protein abundance (concentration: 8mM) turned out to be 1.02 ± 0.061; the NP40-soluble protein abundance (concentration: 10mM) is 0.985 ± 0.03.

In the case of NUDT21 (UniProt O43809), the NP40-soluble protein abundance (concentration: 1mM) was determined as 1.95 ± 0.11; the NP40-soluble protein abundance (concentration: 2mM) worked out at 2.06 ± 0.064; the NP40-soluble protein abundance (concentration: 4mM) came to 2.18 ± 0.1; the NP40-soluble protein abundance (concentration: 6mM) worked out at 2.25 ± 0.052; the NP40-soluble protein abundance (concentration: 8mM) was found to be 2.31 ± 0.1; the NP40-soluble protein abundance (concentration: 10mM) turned out to be 2.213 ± 0.019.

XYLB (UniProt O75191): the NP40-soluble protein abundance turned out to be 1 ± 0.053 (concentration: 1mM); 0.986 ± 0.062 (concentration: 2mM); 0.984 ± 0.097 (concentration: 4mM); 0.965 ± 0.069 (concentration: 6mM); 0.99 ± 0.075 (concentration: 8mM); 0.967 ± 0.053 (concentration: 10mM).

As to “H0Y6E7|H3BT71|P38159|P38159-2 (UniProt P38159)”, the NP40-soluble protein abundance (concentration: 1mM) amounted to 1.13 ± 0.068; the NP40-soluble protein abundance (concentration: 2mM) stood at 1.22 ± 0.042; the NP40-soluble protein abundance (concentration: 4mM) amounted to 1.34 ± 0.046; the NP40-soluble protein abundance (concentration: 6mM) amounted to 1.56 ± 0.087; the NP40-soluble protein abundance (concentration: 8mM) was 1.62 ± 0.026; the NP40-soluble protein abundance (concentration: 10mM) amounted to 1.79 ± 0.064.

Take J3KPF0 (UniProt Q9Y4D8): the NP40-soluble protein abundance by setting is: (concentration: 1mM) 1.08 ± 0.036; (concentration: 2mM) 1.04 ± 0.068; (concentration: 4mM) 1.05 ± 0.025; (concentration: 6mM) 1.01 ± 0.1; (concentration: 8mM) 1.02 ± 0.08; (concentration: 10mM) 1 ± 0.044.

As to SPTLC1 (UniProt O15269), the NP40-soluble protein abundance (concentration: 1mM) stood at 0.993 ± 0.026; the NP40-soluble protein abundance (concentration: 2mM) stood at 0.998 ± 0.032; the NP40-soluble protein abundance (concentration: 4mM) was determined as 0.997 ± 0.027; the NP40-soluble protein abundance (concentration: 6mM) worked out at 0.93 ± 0.096; the NP40-soluble protein abundance (concentration: 8mM) turned out to be 0.998 ± 0.024; the NP40-soluble protein abundance (concentration: 10mM) stood at 1 ± 0.049.

On to H0YLE6|Q9NWH9|H0YNF3 (UniProt Q9NWH9), for which the NP40-soluble protein abundance (concentration: 1mM) worked out at 0.961 ± 0.054; the NP40-soluble protein abundance (concentration: 2mM) is 0.988 ± 0.027; the NP40-soluble protein abundance (concentration: 4mM) was 0.993 ± 0.038; the NP40-soluble protein abundance (concentration: 6mM) turned out to be 1.11 ± 0.059; the NP40-soluble protein abundance (concentration: 8mM) worked out at 1.08 ± 0.032; the NP40-soluble protein abundance (concentration: 10mM) turned out to be 1.13 ± 0.033.

For E9PEB9|Q03001|Q03001-3 (UniProt Q03001), the NP40-soluble protein abundance (concentration: 1mM) came out at 0.92 ± 0.1; the NP40-soluble protein abundance (concentration: 2mM) amounted to 0.924 ± 0.041; the NP40-soluble protein abundance (concentration: 4mM) is 0.942 ± 0.081; the NP40-soluble protein abundance (concentration: 6mM) stood at 0.959 ± 0.15; the NP40-soluble protein abundance (concentration: 8mM) stood at 0.899 ± 0.09; the NP40-soluble protein abundance (concentration: 10mM) stood at 0.968 ± 0.056.

For SETD1A (UniProt O15047), the NP40-soluble protein abundance runs as follows: (concentration: 1mM) 0.962 ± 0.038; (concentration: 2mM) 0.97 ± 0.018; (concentration: 4mM) 0.979 ± 0.022; (concentration: 6mM) 0.997 ± 0.044; (concentration: 8mM) 0.969 ± 0.049; (concentration: 10mM) 0.997 ± 0.046.

As for A8MXP9|P43243|P43243-2 (UniProt P43243), the NP40-soluble protein abundance was 1.02 ± 0.042 (concentration: 1mM); 1.03 ± 0.038 (concentration: 2mM); 1 ± 0.026 (concentration: 4mM); 1.05 ± 0.039 (concentration: 6mM); 1 ± 0.029 (concentration: 8mM); 1.03 ± 0.015 (concentration: 10mM).

Consider UniProt O43865, for which the NP40-soluble protein abundance came to 0.982 ± 0.1 (concentration: 1mM); 0.965 ± 0.063 (concentration: 2mM); 0.963 ± 0.076 (concentration: 4mM); 0.973 ± 0.1 (concentration: 6mM); 0.96 ± 0.081 (concentration: 8mM); 0.969 ± 0.043 (concentration: 10mM).

As for UniProt O75081|O75081-2|O75081-4, the NP40-soluble protein abundance was 0.943 ± 0.039 (concentration: 1mM); 0.9218 ± 0.0052 (concentration: 2mM); 0.907 ± 0.052 (concentration: 4mM); 0.888 ± 0.14 (concentration: 6mM); 0.888 ± 0.082 (concentration: 8mM); 0.97 ± 0.089 (concentration: 10mM).

In the case of “A0A0B4J2C3|P13693|Q5W0H4 (UniProt P13693)”, the NP40-soluble protein abundance reads like this: (concentration: 1mM) 0.95 ± 0.025; (concentration: 2mM) 0.942 ± 0.021; (concentration: 4mM) 0.915 ± 0.025; (concentration: 6mM) 0.923 ± 0.05; (concentration: 8mM) 0.919 ± 0.035; (concentration: 10mM) 0.909 ± 0.048.

On to I3L448|Q5TC12 (UniProt Q5TC12), for which the NP40-soluble protein abundance worked out at 0.982 ± 0.049 (concentration: 1mM); 0.985 ± 0.028 (concentration: 2mM); 0.983 ± 0.046 (concentration: 4mM); 0.998 ± 0.04 (concentration: 6mM); 0.96 ± 0.04 (concentration: 8mM); 0.952 ± 0.022 (concentration: 10mM).

As to HAT1 (UniProt O14929), the NP40-soluble protein abundance is, setting by setting: (concentration: 1mM) 1.01 ± 0.16; (concentration: 2mM) 0.995 ± 0.098; (concentration: 4mM) 0.957 ± 0.08; (concentration: 6mM) 0.895 ± 0.15; (concentration: 8mM) 0.97 ± 0.09; (concentration: 10mM) 0.955 ± 0.04.

Consider “A0A0A6YYA7|Q12851|Q12851-2 (UniProt Q12851)”, for which the NP40-soluble protein abundance by setting is: (concentration: 1mM) 1.02 ± 0.026; (concentration: 2mM) 1 ± 0.044; (concentration: 4mM) 1.03 ± 0.063; (concentration: 6mM) 0.994 ± 0.079; (concentration: 8mM) 0.994 ± 0.026; (concentration: 10mM) 0.998 ± 0.027.

As to H7C3Q6|Q8WV92|B8ZZL5 (UniProt Q8WV92), the NP40-soluble protein abundance runs as follows: (concentration: 1mM) 1.85 ± 0.55; (concentration: 2mM) 1.9 ± 0.66; (concentration: 4mM) 1.92 ± 0.67; (concentration: 6mM) 1.9 ± 0.76; (concentration: 8mM) 1.97 ± 0.67; (concentration: 10mM) 1.94 ± 0.67.

For the target E9PJN1|O75676|O75676-2 (UniProt O75676), the NP40-soluble protein abundance (concentration: 1mM) was found to be 1.36 ± 0.22; the NP40-soluble protein abundance (concentration: 2mM) was 2.6 ± 1.5; the NP40-soluble protein abundance (concentration: 4mM) worked out at 1.34 ± 0.17; the NP40-soluble protein abundance (concentration: 6mM) is 1.35 ± 0.17; the NP40-soluble protein abundance (concentration: 8mM) was 1.31 ± 0.26; the NP40-soluble protein abundance (concentration: 10mM) was found to be 1.38 ± 0.13.

Take UniProt O15392|O15392-2: the NP40-soluble protein abundance by setting is: (concentration: 1mM) 0.961 ± 0.1; (concentration: 2mM) 2.09 ± 1.6; (concentration: 4mM) 1.13 ± 0.09; (concentration: 6mM) 1.23 ± 0.031; (concentration: 8mM) 1.26 ± 0.092; (concentration: 10mM) 1.31 ± 0.16.

On to E9PLK3|P55786 (UniProt P55786), for which the NP40-soluble protein abundance runs as follows: (concentration: 1mM) 1.02 ± 0.12; (concentration: 2mM) 0.997 ± 0.09; (concentration: 4mM) 0.976 ± 0.065; (concentration: 6mM) 0.927 ± 0.13; (concentration: 8mM) 0.999 ± 0.073; (concentration: 10mM) 0.974 ± 0.057.

For G3V0I5|P49821|P49821-2 (UniProt P49821), the NP40-soluble protein abundance reads like this: (concentration: 1mM) 0.986 ± 0.025; (concentration: 2mM) 0.96 ± 0.02; (concentration: 4mM) 0.944 ± 0.033; (concentration: 6mM) 0.94 ± 0.056; (concentration: 8mM) 0.962 ± 0.052; (concentration: 10mM) 0.953 ± 0.046.

On to UniProt O00567, for which the NP40-soluble protein abundance by setting is: (concentration: 1mM) 1.04 ± 0.038; (concentration: 2mM) 1.1 ± 0.033; (concentration: 4mM) 1.24 ± 0.02; (concentration: 6mM) 1.38 ± 0.06; (concentration: 8mM) 1.68 ± 0.064; (concentration: 10mM) 2.11 ± 0.2.

On to B7ZBK4|Q92664 (UniProt Q92664), for which the NP40-soluble protein abundance came to 1.02 ± 0.021 (concentration: 1mM); 1.03 ± 0.035 (concentration: 2mM); 1 ± 0.042 (concentration: 4mM); 0.9904 ± 0.0034 (concentration: 6mM); 0.989 ± 0.026 (concentration: 8mM); 0.976 ± 0.053 (concentration: 10mM).
